# Reference: PubChem BioAssay
# “And” between values parts separate entries of the source, which are not always exact repeats. Equal values may be shown once. Inconclusive results are not listed. The source made the active and inactive calls.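 How the source made its calls, unless noted: active means compounds whose cell count with miR-34 switched on is under 0.7 times the count with it off; inactive means the rest.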
# How the values were obtained:
# [1] = sensitizers of A549 cells to miR-34 induction, primary screen, imaging, A549 dox-inducible miR-34, nuclei and caspase counts (AID 1347080); conditions: A549 miR-34 inducible, Hoechst nuclei count, 48 h
# [2] = survival rescue of mitochondrial mutant cells in low glucose, primary screen, MELAS cybrids, Rieske KO mouse fibroblasts, CellTiter-Glo (AID 1508586;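 active means mean z-score across replicates of 1.96 or higher in either the MELAS or the Rieske mutant cell line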;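 further: z relative to plate mean and SD of compound and empty wells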)
# [3] = viability rescue of complex I mutant cybrids, primary screen, cell-based, galactose medium, ATP luminescence (AID 1645843;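 active means z-score of at least 1.8 in each of two replicates, scored against plate mean and spread of sample wells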;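 further: positive z means more ATP and so rescue of galactose-driven cybrid death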); conditions: complex I mutant cybrid cells, 72 h, stronger effect = higher value
# [4] = hESC survival regulators, cell-based (AID 493140; call rule not given here;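 further: cells exposed to compounds for four days before counting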); conditions: human embryonic stem cell survival screen; stronger effect = higher value
# [5] = liver-stage malaria parasite growth inhibition, primary screen, cell-based, HepG2, luciferase luminescence, HepG2 viability (AID 624349; in the data active means parasite load remaining mostly below about 12%, no sharp cut-off; inactive means mostly above about 10%;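 further: 100% = mean of DMSO negative control wells on the same plate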); conditions: P. berghei liver stage in HepG2, luciferase luminescence, concentration not given here; parasite load remaining: stronger effect = lower value; viability: measured here: HepG2 viability without parasites
# [6] = circadian clock period modulators, cell-based, LOPAC library, luminescence reporter (AID 2774; call rule not given here;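 further: values are relative to mean of DMSO wells on each plate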); conditions: circadian reporter cells, at 7 µM, actives lie on both sides
# [7] = test system: Hepatitis C virus NS3 helicase; assay: HCV NS3 helicase inhibitors, primary screen, biochemical, fluorescence polarization, LOPAC1280 library (AID 687035; in the data active means inhibition above about 37%); conditions: Purified HCV NS3 helicase, Cy5-dT15 ssDNA binding fluorescence polarization; stronger effect = higher value; concentration not given here
# [8] = Cy5 fluorescence quenching or enhancement artefacts, artefact control for HCV NS3 helicase inhibitor project, biochemical, LOPAC1280 (AID 687037; call rule not given here); conditions: Cy5-DNA-NS3h complex fluorescence interference counterscreen
# [9] = biological target: NAD(+) hydrolase SARM1 (Homo sapiens) (UniProt Q6SZW1); assay: SARM1 TIR NADase inhibitors, cell lysate, NAD-Glo luminescence (AID 1508614;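 active means compound whose remaining NAD level is above about 45 nM, limit read from the data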); conditions: SAM-TIR HEK293T lysate NADase, at 1 µM, stronger effect = higher value
# NAD(+) hydrolase SARM1 (Homo sapiens), sequence (Q6SZW1 whole entry, looked up, the tested form may be a part): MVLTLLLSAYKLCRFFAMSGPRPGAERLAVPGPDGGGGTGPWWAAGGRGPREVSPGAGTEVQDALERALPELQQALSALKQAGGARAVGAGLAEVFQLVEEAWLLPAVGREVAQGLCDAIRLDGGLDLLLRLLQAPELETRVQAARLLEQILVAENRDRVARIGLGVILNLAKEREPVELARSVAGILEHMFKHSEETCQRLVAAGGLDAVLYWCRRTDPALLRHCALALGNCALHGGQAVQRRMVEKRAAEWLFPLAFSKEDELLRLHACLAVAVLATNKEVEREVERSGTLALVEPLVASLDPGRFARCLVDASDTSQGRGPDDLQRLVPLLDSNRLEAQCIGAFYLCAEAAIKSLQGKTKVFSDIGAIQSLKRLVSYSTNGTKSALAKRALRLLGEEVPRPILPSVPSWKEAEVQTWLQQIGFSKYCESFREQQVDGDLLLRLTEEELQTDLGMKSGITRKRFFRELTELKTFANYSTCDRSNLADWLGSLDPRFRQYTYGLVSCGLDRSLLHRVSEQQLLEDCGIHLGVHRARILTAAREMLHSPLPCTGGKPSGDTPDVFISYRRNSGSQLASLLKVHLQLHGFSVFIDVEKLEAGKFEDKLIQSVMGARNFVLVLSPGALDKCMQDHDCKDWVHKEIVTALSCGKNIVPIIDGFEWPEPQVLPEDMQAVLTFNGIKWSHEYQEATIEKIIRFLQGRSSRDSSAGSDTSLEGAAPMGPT
# [10] = biological target: Mitogen-activated protein kinase 7 (Homo sapiens) (UniProt Q13164); assay: ERK5 transactivation activators in reporter cells, primary screen, cell-based, HTS (AID 1508626;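 active means luciferase signal above three times the same-plate solvent-only control wells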;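 further: luciferase driven by Gal4-ERK5 fusion binding five Gal4 sites before minimal TATA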); conditions: HeLa Gal4-ERK5 transactivation, 18 h, at 5 µM, stronger effect = higher value
# Mitogen-activated protein kinase 7 (Homo sapiens), sequence (Q13164 whole entry, looked up, the tested form may be a part): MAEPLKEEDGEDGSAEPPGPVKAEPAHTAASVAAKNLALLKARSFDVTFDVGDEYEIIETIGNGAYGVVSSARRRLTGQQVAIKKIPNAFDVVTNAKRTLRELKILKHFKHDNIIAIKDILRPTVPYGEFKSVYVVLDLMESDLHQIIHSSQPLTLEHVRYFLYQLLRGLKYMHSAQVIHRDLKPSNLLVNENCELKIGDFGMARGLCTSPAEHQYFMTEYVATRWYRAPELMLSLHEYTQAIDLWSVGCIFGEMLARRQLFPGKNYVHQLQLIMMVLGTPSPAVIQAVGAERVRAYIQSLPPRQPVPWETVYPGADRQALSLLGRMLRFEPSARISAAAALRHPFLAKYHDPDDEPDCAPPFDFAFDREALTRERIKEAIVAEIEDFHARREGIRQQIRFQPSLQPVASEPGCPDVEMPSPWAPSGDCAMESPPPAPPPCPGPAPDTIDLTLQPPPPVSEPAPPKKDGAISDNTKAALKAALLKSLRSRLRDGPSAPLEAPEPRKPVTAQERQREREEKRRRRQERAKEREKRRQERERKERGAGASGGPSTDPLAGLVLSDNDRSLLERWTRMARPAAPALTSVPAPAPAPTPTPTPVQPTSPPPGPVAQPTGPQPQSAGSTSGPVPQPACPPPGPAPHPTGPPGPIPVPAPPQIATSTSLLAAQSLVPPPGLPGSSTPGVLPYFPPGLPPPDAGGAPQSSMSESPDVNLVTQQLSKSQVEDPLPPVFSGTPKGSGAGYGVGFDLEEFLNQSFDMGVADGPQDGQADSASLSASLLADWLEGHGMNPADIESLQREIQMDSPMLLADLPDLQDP
# [11] = phospholipid biosynthesis inhibitors in animal cells, primary screen, cell-based, LOPAC library, screen 4 (AID 1347384; call rule not given here); conditions: phospholipid biosynthesis inhibition screen, at 10 µM
# [12] = biological target: ATP-dependent translocase ABCB1 (Homo sapiens) (UniProt P08183); assay: MDR1 (ABCB1) efflux transporter inhibition, cell-based (AID 377; in the data active means fluorescence slope change above about 50%); conditions: MDR1-expressing cells, fluorescent substrate accumulation slope; stronger effect = higher value; concentration not given here
# ATP-dependent translocase ABCB1 (Homo sapiens), sequence (P08183 whole entry, looked up): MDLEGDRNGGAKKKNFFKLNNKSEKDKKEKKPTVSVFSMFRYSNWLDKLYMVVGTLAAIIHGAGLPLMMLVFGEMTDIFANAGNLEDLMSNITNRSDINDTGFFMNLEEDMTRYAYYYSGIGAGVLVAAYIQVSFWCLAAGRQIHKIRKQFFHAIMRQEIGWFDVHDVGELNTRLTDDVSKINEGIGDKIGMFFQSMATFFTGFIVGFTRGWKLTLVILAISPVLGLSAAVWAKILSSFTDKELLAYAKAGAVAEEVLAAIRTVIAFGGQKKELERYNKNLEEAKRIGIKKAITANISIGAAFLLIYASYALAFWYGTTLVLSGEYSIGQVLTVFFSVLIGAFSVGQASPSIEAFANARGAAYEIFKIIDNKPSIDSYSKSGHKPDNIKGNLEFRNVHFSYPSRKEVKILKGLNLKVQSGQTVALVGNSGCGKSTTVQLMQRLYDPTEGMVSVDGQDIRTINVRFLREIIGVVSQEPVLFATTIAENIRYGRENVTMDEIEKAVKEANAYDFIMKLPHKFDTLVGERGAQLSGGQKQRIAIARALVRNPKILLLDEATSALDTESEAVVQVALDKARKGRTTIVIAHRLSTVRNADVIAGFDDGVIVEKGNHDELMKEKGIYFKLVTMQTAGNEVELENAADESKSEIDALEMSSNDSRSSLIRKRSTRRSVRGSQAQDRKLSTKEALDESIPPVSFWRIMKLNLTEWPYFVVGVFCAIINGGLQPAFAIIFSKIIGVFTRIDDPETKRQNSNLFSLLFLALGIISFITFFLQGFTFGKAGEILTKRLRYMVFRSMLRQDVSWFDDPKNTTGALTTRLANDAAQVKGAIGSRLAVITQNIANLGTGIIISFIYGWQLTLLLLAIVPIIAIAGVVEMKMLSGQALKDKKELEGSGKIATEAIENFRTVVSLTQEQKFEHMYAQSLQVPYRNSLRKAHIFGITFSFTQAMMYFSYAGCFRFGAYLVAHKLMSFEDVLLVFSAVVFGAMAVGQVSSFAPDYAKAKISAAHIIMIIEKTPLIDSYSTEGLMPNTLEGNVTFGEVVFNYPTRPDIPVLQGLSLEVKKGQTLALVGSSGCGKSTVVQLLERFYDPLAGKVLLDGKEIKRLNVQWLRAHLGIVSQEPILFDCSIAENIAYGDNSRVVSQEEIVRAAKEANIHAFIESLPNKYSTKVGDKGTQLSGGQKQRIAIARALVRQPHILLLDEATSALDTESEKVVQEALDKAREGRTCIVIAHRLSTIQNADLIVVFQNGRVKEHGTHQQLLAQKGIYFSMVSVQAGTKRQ
# [13] = stronger effect = lower value, cell number ratio, induced over uninduced
# [14] = measured here: relative caspase fold change +Dox/-Dox
# [15] = measured here: total cells with miR-34 induction, stronger effect = lower value
# [16] = measured here: total cells without miR-34 induction
# [17] = MELAS cybrid survival, CellTiter-Glo 48 h, stronger effect = higher value
# [18] = Rieske KO mouse fibroblast survival, CellTiter-Glo 72 h
Compound,"fold change [1, 13]","fold change [1, 14]","cell count [1, 15]","cell count [1, 16]","z-score [2, 17]","z-score [2, 18]",z-score [3],survival [4],parasite load remaining [5],viability [5],period change [6],inhibition [7],fluorescence ratio (interference) [8],remaining NAD [9],luciferase signal [10],outcome [11],fluorescence slope change [12]
CCCC1CC(C(=O)NC(C(C)Cl)C2OC(SC)C(O)C(O)C2O)N(C)C1 (stereo unspecified),0.887 (inactive) and 0.926 (inactive) and 0.928 (inactive),0.463 and 0.824 and 1.2,8440 and 7670 and 9370,9520 and 8280 and 10100,0.443 (inactive) and -0.35 (inactive) and -0.364 (inactive),-0.229 and -0.0713 and 0.118,-0.495 (inactive),,,,,,,,,,
CNCC(O)C(O)C(O)C(O)CO (stereo unspecified),0.893 (inactive) and 0.901 (inactive),1.03 and 1.16,8100 and 7840,9080 and 8700,-0.226 (inactive),0.0963,,4.5 (inactive),95.3% (inactive),101%,,,,,,,
CNCCC(Oc1cccc2ccccc12)c1cccs1 (stereo unspecified),0.825 (inactive) and 0.844 (inactive) and 0.922 (inactive),1.39 and 1.04 and 2.23,4830 and 5000 and 7370,5860 and 5930 and 7990,-0.107 (inactive),-1.06,-1.4 (inactive) and -1.81 (inactive),,,,,,,,,,
CCCCC[C@H](O)/C=C/[C@@H]1[C@@H](C/C=C\CCCC(=O)O)[C@H](O)C[C@H]1O,0.925 (inactive) and 0.811 (inactive) and 0.869 (inactive),1.48 and 1.52 and 1.28,5990 and 4790 and 5310,6480 and 5900 and 6110,,,,98.1 (inactive),,,,,,,,,
NC(=O)c1cc[n+](CC2=C(C(=O)O)N3C(=O)[C@@H](NC(=O)[C@@H](c4ccccc4)S(=O)(=O)[O-])[C@H]3SC2)cc1,1.02 (inactive) and 0.887 (inactive),2.31 and 1.36,10400 and 9300,10200 and 10500,0.659 (inactive),-0.267,-0.05 (inactive),7.17 (inactive),79.7% (inactive),103%,-0.015 h (inactive),4% (inactive),1 (inactive),10 nM (inactive),36 AU (inactive),,
CNC(=O)[C@H]1O[C@@H](n2cnc3c(NCc4cccc(I)c4)ncnc32)C(O)[C@H]1O (stereo partly specified),1.05 (inactive) and 1.03 (inactive),0.68 and 1.21,10000 and 5680,9560 and 5540,,,2.43 (active),,,,-0.015 h (inactive),-2% (inactive),0.9 (inactive),,,inactive,
C[C@]12C=CC(=O)C=C1CC[C@@H]1C2=CC[C@]2(C)[C@@H](C(=O)CN3CCN(c4cc(N5CCCC5)nc(N5CCCC5)n4)CC3)CC[C@@H]12,0.983 (inactive) and 1.04 (inactive),0.64 and 0.868,8450 and 5900,8600 and 5690,,,1.27 (inactive),,,,0.075 h (inactive),-5% (inactive),0.9 (inactive),,,inactive,
CC1CNCCN1S(=O)(=O)c1cccc2cnccc12 (stereo unspecified),1.06 (inactive) and 1.03 (inactive),1.18 and 0.538,11400 and 1600,10700 and 1550,,,-1.29 (inactive),216 (active),,,0.05 hour (inactive) and -0.065 hour (inactive),-1% (inactive),0.9 (inactive),,,inactive,
O=C1CC(c2ccc(O)cc2)Oc2cc(O)cc(O)c21 (stereo unspecified),0.857 (inactive) and 0.936 (inactive),1.25 and 0.746,9030 and 10100,10500 and 10800,-0.339 (inactive),0.634,,12.5 (inactive),129% (inactive) and 75.7% (inactive),105% and 74.5%,,,,,,,29.7% (inactive)
CCCCCCCCCCCCCCCCCCOC[C@H](COP(=O)([O-])OCC[N+](C)(C)C)OC,0.77 (inactive) and 1.03 (inactive) and 1.02 (inactive),1.7 and 0.981 and 0.958,1920 and 5950 and 5710,2500 and 5760 and 5620,,,-0.975 (inactive),97.7 (inactive),,,-0.025 h (inactive),0% (inactive),1 (inactive),,,inactive,
